BoNT A protease: BoNT A light chain protease inhibition | inhibition, % at 10 µM | multiplex microsphere protease substrate cleavage, flow cytometry | 360,000 compounds, 0.17% hits; also: plate controls were buffer without enzyme for full effect and enzyme alone for no effect
PriA SSB inh: inhibitors of Klebsiella pneumoniae PriA binding to SSB C-terminal tail | AlphaScreen SSBct-PriA binding, biotinylated peptide | inhibition, % at 33 µM | 430,000 compounds, 0.6% hits; in the data active = inhibition mostly above about 37%, no sharp cut-off; inactive = mostly below about 20%;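 also: plate controls were negative control peptide for no effect and reference peptide for full effect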
MazF activator: activators of E. coli MazEF toxin-antitoxin RNase; 350,000 compounds, 0.32% hits; AID 504720; FAM/BHQ RNA-DNA oligo cleavage fluorescence, 5 h; P0AE70; activation, % at 20 µM; in the data active = activation above about 50%
Target sequence (P0AE70 whole entry, looked up): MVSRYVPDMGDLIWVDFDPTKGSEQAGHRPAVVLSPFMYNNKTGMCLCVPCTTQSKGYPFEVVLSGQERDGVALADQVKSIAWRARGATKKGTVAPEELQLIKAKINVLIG
Anthrax LF prot: inhibitors of Bacillus anthracis lethal factor protease | P15917 | multiplex microsphere protease cleavage assay, LF | 360,000 compounds, 0.12% hits | inhibition, % at 10 µM; also: plate controls were buffer without enzyme for full effect and enzyme alone for no effect
BoNT F protease: blocks Botulinum neurotoxin F light chain protease. Multiplex microsphere protease cleavage assay, flow cytometry. inhibition, % at 10 µM. 360,000 compounds, 0.22% hits. AID 588497; in the data active = inhibition above about 35%, passing the limit was not always enough; inconclusive = no clear call, values can overlap the other calls; also: plate controls were buffer without enzyme for full effect and enzyme alone for no effect
Autofluor counter: counter-screen for toxin protease inhibitors: compound fluorescence; compound autofluorescence counterscreen, microsphere flow cytometry; hits give high values; fluorescence intensity (no concentration beside the values); 360,000 compounds, 3.1% hits; AID 624483; in the data active = fluorescence intensity above about 16000; inconclusive = no clear call, values can overlap the other calls
Starred values were filed as active, the others as inactive; ? = inconclusive; / = not tested or not shown. Hits are enriched below; roughly 3.3% of the tested compounds scored in any of these assays. Rule as the data show it, unless noted: active = inhibition above about 30%; inconclusive = no clear call, values can overlap the other calls; inactive = below that.

SMILES | BoNT A protease | PriA SSB inh | MazF activator | Anthrax LF prot | BoNT F protease | Autofluor counter
CCc1cccc(OCCCN2C(=O)NC(C)(C)C2=O)c1 | 0 | -6 | -3 | -2 | 3 | 22570*
CC(=CC(=O)c1ccccc1)Nc1ccc2c(c1)OCO2 | / | 41* | / | / | / | /
O=C(c1ccc(C(F)(F)F)cc1)c1c[nH]c(C(=O)NCCCn2ccnc2)c1 | ? | 15 | -6 | -1 | 1 | 19564*
CCC(C)/C=C(C)/C=C/C1=CC2=C(Cl)C(=O)C(C)(OC(C)=O)C(=O)C2=CO1 (centres undefined) | 0 | 45* | -9 | -9 | -16 | 5298
O=C1NCCOc2ccc(NS(=O)(=O)Cc3cccc(Cl)c3)cc21 | / | 9 | / | / | / | /
CCN1CCN(c2ncnc3c2nnn3Cc2ccccc2)CC1 | 1 | -6 | 9 | -2 | 1 | 3080
CC1(C)CCC2CC1(C)CN2C(=O)NC(=O)c1ccccc1 (centres undefined) | / | -4 | / | / | / | /
CCn1cc(C2C(C(N)=O)=C(C)Nc3nc(SC)nn32)cn1 (centres undefined) | / | -17 | / | / | / | /
COc1ccc(C2=Nn3c(nnc3-c3ccco3)SC2)cc1 | -3 | -6 | -4 | -5 | -9 | 17209*
CCNC(=O)N1CCC(c2nnc(-c3ccco3)o2)CC1 | / | -6 | / | / | / | /
O=C(Cc1cccc2ccccc12)NCC1CCN(c2cnccn2)CC1 | / | -15 | / | / | / | /
CCOc1nc(-c2ccccc2)ccc1-c1noc(-c2cccs2)n1 | 3 | -16 | -24 | 0 | 8 | 20998*
Cn1nnnc1SCC(=O)Nc1ccccn1 | ? | 0 | 4 | -7 | 5 | 22271*
COc1ccc(OCC(O)CNC(=O)c2ccc(OC)cc2)cc1 (centres undefined) | 0 | 5 | 1 | -2 | -1 | 2605
O=C(CSc1nnc(-c2cccs2)o1)NCC1CN(Cc2ccccc2)CCO1 (centres undefined) | 1 | -7 | 4 | 2 | 3 | 20699*
O=C(Nc1sc2c(c1C(=O)O)CCCC2)c1cccs1 | -1 | 5 | -2 | -2 | -3 | 24122*
COc1ccc(-n2nc(C(=O)NCc3ccco3)c3ccccc3c2=O)cc1 | 5 | -12 | -7 | -1 | 4 | 19127*
COc1ccc(CNCc2ccncc2)c(OC)c1 | -4 | -6 | 3 | -17 | -8 | 4132
CCC(C)c1ccc(O)c(N)c1 (centres undefined) | 0 | 6 | -4 | -3 | -3 | 16286*
Cc1cc(C)c(NC(=O)CCCN2CCN(C)CC2)c(C)c1 | 0 | -8 | 2 | -3 | -17 | 5051
COc1ccc(C(CNC(=O)CCOc2ccccc2)N(C)C)cc1 (centres undefined) | / | -11 | -6 | / | / | /
COc1ccccc1N1C(=O)S/C(=C\c2ccc(C)s2)C1=O | / | -10 | 22 | / | / | /
CC(=O)c1c(C)n(CC(=O)NCc2ccc3c(c2)OCO3)c2ccccc12 | 0 | -1 | 4 | -4 | 0 | 8653
Cc1onc(-c2c(Cl)cccc2Cl)c1C(=O)NCCN1CCOCC1 | 0 | 9 | -7 | 0 | 7 | 10476
CCc1ccc(C=NC23CN4CN(CN(C4)C2)C3)s1 | ? | -16 | 5 | -1 | -7 | 16887*
SMILES | BoNT A protease | PriA SSB inh | MazF activator | Anthrax LF prot | BoNT F protease | Autofluor counter
Cc1nc2oc(-c3ccccc3)nc2cc1NC(=O)c1ccoc1 | / | -3 | / | / | / | /
CCOC(=O)Cc1csc(NC(=O)c2cc(=O)c(OCc3ccc(F)cc3)cn2C)n1 | / | -6 | / | / | / | /
Cc1ccccc1CSCCNS(C)(=O)=O | -2 | -7 | 2 | -4 | -2 | 17003*
CCN(CC)C(=O)C[n+]1cccc(C=NO)c1 | / | -23 | / | / | / | /
COc1ccc(Cl)c2sc(N(CCN3CCOCC3)C(=O)c3ccn(C)n3)nc12 | / | -5 | / | / | / | /
Cc1ccc(-c2nnn(CC(=O)N(c3ccccc3F)C(CC(C)C)C(=O)NCC3CCCO3)n2)cc1 (centres undefined) | -1 | 11 | -4 | -4 | -3 | 16688*
CCOc1ccc(N2CSC(=S)N(c3ccc(OCC)cc3)C2)cc1 | 0 | 0 | 6 | 32* | ? | 3691

Screens: PubChem, several laboratories
